# Source: PubChem BioAssay (Sanford-Burnham Center for Chemical Genomics)
# CD11b adhes enh = increases human CD11b/CD18 adhesion to fibrinogen; P05107+P11215; K562 CD11b/CD18 adhesion to fibrinogen, ATPlite luminescence; activation, % at 10 µM; hit rate 0.07% among 93,000; AID 1499;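 active means 10 µM primary screen giving 50% or more activity, confirmed by 40% or more on retest at that dose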
# CYP2C19 activ = increases human CYP2C19 enzyme activity | P33261 | recombinant CYP2C19, luciferin-H EGE luminescence; hits give high values; 0 = fully inhibited enzyme, 1 = untreated enzyme | activation factor at 5 µM | 96,000 tested, under 10 active;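 active means activation factor of at least 2 at 5 µM in the primary screen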;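 further: 0 = wells with 2.5 mM tranylcypromine and 1 = vehicle-only wells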
# Target sequence (P33261 whole entry, looked up): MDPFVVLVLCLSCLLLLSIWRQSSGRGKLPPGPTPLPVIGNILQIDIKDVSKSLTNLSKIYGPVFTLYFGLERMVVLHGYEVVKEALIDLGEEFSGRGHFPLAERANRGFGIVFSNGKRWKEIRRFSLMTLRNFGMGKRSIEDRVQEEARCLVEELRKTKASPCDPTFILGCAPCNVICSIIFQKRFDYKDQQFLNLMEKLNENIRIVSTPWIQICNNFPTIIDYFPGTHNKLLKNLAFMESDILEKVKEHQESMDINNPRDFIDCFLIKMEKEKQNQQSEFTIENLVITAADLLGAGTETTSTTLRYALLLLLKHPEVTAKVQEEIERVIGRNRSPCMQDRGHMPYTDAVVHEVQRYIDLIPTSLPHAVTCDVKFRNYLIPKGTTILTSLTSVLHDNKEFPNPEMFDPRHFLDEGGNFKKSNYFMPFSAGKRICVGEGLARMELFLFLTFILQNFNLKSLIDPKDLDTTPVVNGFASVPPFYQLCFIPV
# CYP2C9 inhib = inhibitors of human CYP2C9; AID 777; inhibition, % at 5 µM; hit rate 20% among 96,000; CYP2C9 Supersomes, luciferin-H conversion, luminescence; P11712;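 active means blocking of liver enzyme CYP2C9 beyond about 50% at 5 µM, limit read from the data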
# CYP2C9 act = activators of human CYP2C9. P11712. recombinant CYP2C9, luciferin-H conversion, luminescence; hits give high values; factor 1 = untreated enzyme, 0 = blocked. activation factor at 5 µM. hit rate 1.4% among 96,000;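 active means activation factor of 2 or more for CYP2C9 at a 5 µM dose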;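 further: 0 = sulfaphenazole-blocked wells and 1 = vehicle-only wells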
# CD11b adhes inh = blocks human CD11b/CD18 adhesion to fibrinogen. P05107+P11215. K562 CD11b/CD18 adhesion to fibrinogen, ATPlite luminescence; Mn2+ added to activate the integrin. inhibition, % at 10 µM. hit rate 0.54% among 93,000. AID 1497;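 active means primary inhibition of 50% or more at 10 µM, then 40% or more on retest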
# CYP2C19 inhib = human CYP2C19 inhibition; CYP2C19 Supersomes, luciferin-H EGE luminescence, 30 min; inhibition, % at 5 µM; P33261; hit rate 21% among 96,000;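 active means CYP2C19 inhibition above a set limit at 5 µM in the primary screen, cut at about 50% in these data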;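 further: plate controls were negative control wells for no effect and 2.5 mM tranylcypromine positive control for full effect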
# The depositor's hits bear a star; x = no result given. In the library only some 28% were active in any assay of this set; here they are far more common.
SMILES,CD11b adhes enh,CYP2C19 activ,CYP2C9 inhib,CYP2C9 act,CD11b adhes inh,CYP2C19 inhib
CC1CCC(NC(=O)c2ccc(S(C)(=O)=O)cc2)CC1 (configuration not stated),2.5,x,x,x,-6.7,x
CC1CCCN(C/C(O)=C(\C#N)c2nc3ccccc3[nH]2)C1 (configuration not stated),2.6,1,-0.8,1,0.4,0.1
CCOC(=O)CSc1nc2cc(C(=O)N3CCC(C(N)=O)CC3)ccc2c(=O)n1-c1ccccc1,175.9,0.7,58.6*,0.4,-25.0,25.6
Cc1ccc2[nH]c(=O)c(CN(Cc3cccs3)Cc3nnnn3CC3CCCO3)cc2c1 (configuration not stated),-0.9,0.9,-0.1,1,3.8,11.6
COc1ccc2c(c1OC)C(=O)N1N=C(c3ccc(Cl)cc3)CC21 (configuration not stated),-1.4,x,x,x,2.3,x
Cc1noc(C)c1COC(=O)c1ccccc1NC(=O)Cc1ccccc1,-1.8,0,97.5*,0,12.1,99.0*
Cc1cc(=O)oc(C)c1C(=O)NCCCN1CCN(c2ccccc2F)CC1,1.4,0.9,63.6*,0.4,-23.8,8.4
O=C(Nc1ccncc1)c1ccccc1F,0.2,0.4,44.6,0.6,-9.4,64.3*
CN(C)S(=O)(=O)NC(c1ccccc1)c1ccccc1,15.0,0.2,59.8*,0.4,-1.5,82.8*
CC1(C)CC2(CCO1)CNC(=O)O2 (configuration not stated),-1.3,1.1,1.2,1,-6.1,-10.0
Cc1cc(C)n2c(SCC(=O)Nc3ncc(C(F)(F)F)cc3Cl)nnc2n1,-2.8,0.7,62.7*,0.4,0.5,26.1
COc1cc(CNC2CCCC2)cc(OC)c1,3.4,0.3,39.8,0.6,-27.2,71.2*
COC(=O)CSc1nc2sc(C)c(C)c2c(=O)n1C,-0.1,0.8,35.0,0.7,-20.9,22.1
Cc1onc(-c2ccccc2Cl)c1C(=O)NCc1ccc(N2CCCC2=O)cc1,2.6,0.5,67.4*,0.3,-8.9,53.0*
Cc1ccc(C(=O)Nc2ncc3c(Cl)cccc3n2)cc1,x,0.7,26.2,0.7,x,34.2
Cc1nnc(NC(=O)CSc2nc(C(C)C)nc3ccccc23)s1,-0.4,0.9,66.3*,0.3,-4.8,7.9
CC(=O)Nc1ccc(S(=O)(=O)N2CCC(n3cnc4cc(F)ccc43)CC2)cc1,-2.7,0.7,59.9*,0.4,7.9,25.8
Cc1ccc(CONC(=O)/N=C/N(C)C)cc1,x,0.8,12.1,0.9,x,15.6
Cc1cc(C)c(NC(=O)CSc2nnc(Cc3cccn3C)n2-c2ccc(F)cc2)c(C)c1,1.8,1,18.1,0.8,16.8,-2.8
COC(=O)c1[nH]c2ccccc2c1NC(=O)/C=C/c1ccc2c(c1)OCO2,7.9,x,x,x,-8.9,x
Cn1cc(S(=O)(=O)CC(=O)Nc2ccc(Br)cc2)c2ccccc21,-3.9,0,-0.7,1,-4.5,99.4*
CCCCOc1ccc(/C=C2/Sc3ccccc3C2=O)cc1,-0.6,1,30.4,0.7,27.9,-1.8
CSC(=NNC(=O)c1ccc(O)cc1)SC,1.9,0.9,10.5,0.9,-6.1,10.1
Cc1csc(/C(=N\O)c2csc(C)n2)n1,2.6,1.1,-0.5,1,-6.7,-6.0
O=C(CSc1nnc(-c2csc3c2CCCC3)o1)Nc1ccccc1,-5.6,1.1,-8.5,1.1,4.1,-9.9
SMILES,CD11b adhes enh,CYP2C19 activ,CYP2C9 inhib,CYP2C9 act,CD11b adhes inh,CYP2C19 inhib
O=C(O)COc1ccc(/C=N/n2c(COc3ccccc3)nc3ccccc3c2=O)cc1,5.2,x,x,x,0.9,x
O=C(COc1ccccc1F)Nc1nnc(-c2ccncc2)s1,-0.8,0.1,95.3*,0,1.2,93.3*
Cc1cccc(N2CCN(C(=O)CN3CCOc4ccccc43)CC2C)c1 (configuration not stated),3.4,0.1,53.9*,0.5,2.8,93.7*
Cc1cc(NC(=O)COC(=O)[C@H](Cc2c[nH]c3ccccc23)NC(=O)c2ccc(F)cc2)no1,-0.3,0.7,75.5*,0.2,14.0,29.9
CCOC(=O)N1CCC(NC(=O)CN(C)S(=O)(=O)c2cc3c(cc2Cl)NC(=O)CO3)CC1,-3.9,1,56.4*,0.4,-6.3,-3.9
O=C(Nc1nc2ccccc2[nH]1)c1ccccc1F,-4.0,0,81.0*,0.2,47.7,95.4*
COc1cccc(C2C(C(=O)OCc3ccccc3)=C(C)Nc3ncnn32)c1OC (configuration not stated),-1.3,0.4,10.5,0.9,-3.7,64.0*
CCC(C)n1c(-c2cccs2)nc2nc3ccccc3nc21 (configuration not stated),-1.7,0.8,59.7*,0.4,-14.2,17.7
COC(=O)c1ccc(Oc2nc(Nc3ccccc3)nc(N(C)C)n2)cc1,-2.2,0.6,52.1*,0.5,4.3,36.1
O=c1c2nnn(Cc3ccccc3)c2ncn1C/C=C/c1ccccc1,1.8,0.9,11.3,0.9,-18.3,8.8
CCOC(=O)Cc1csc(NC(=O)c2ccco2)n1,6.5,0.5,36.2,0.6,-22.1,46.3
CC(/C=C/c1ccc2c(c1)OCO2)=N/NC(=O)c1ccc(C)nc1,3.7,x,x,x,-7.8,x
CC(=O)Nc1nc(C)nc(-c2ccccc2)c1C(C)=O,-3.7,1.1,-5.7,1.1,-5.1,-8.7
NC(=O)C1CCN(S(=O)(=O)c2cccc(C(=O)O)c2)CC1,-1.6,1,0.6,1,-1.3,-2.5
CCOC(=O)c1[nH]c2ccc(OC)cc2c1NC(=O)c1ccc2c(c1)OCO2,2.0,0.4,34.6,0.7,-5.9,61.6*
CCN1CCN(c2nc3ccccc3nc2C(C#N)C(=O)OCc2ccccc2)CC1 (configuration not stated),-2.3,0.2,56.7*,0.4,5.4,82.1*
Cc1ccc(CCNC(=O)C2CCN(S(=O)(=O)c3ccc4c(c3)CCC(=O)N4)CC2)cc1,-3.6,1.2,19.2,0.8,5.9,-19.3
COCCNC(=O)CSc1nc(-c2ccc(OC)c(OC)c2)cc(C(F)(F)F)n1,5.5,0.6,60.5*,0.4,-13.9,35.5
Cc1ccc(N2CC(C(=O)Nc3cccnc3)CC2=O)cc1 (configuration not stated),-1.1,0.5,37.3,0.6,-15.5,49.7
